The values that follow come from PubChem BioAssay (EPA / NIEHS).

As usually defined, the AC50 is the midpoint of the concentration-response curve, whichever way the signal moves.

Common to all, as to conditions: mRNA level, 48 h; actives raise or lower the signal
Read-out in one test: Caspase-3 (Homo sapiens) (UniProt P42574)
The test is described as follows: LTEA_HepaRG_CASP3: Life Technologies and Expression Analysis (LTEA) Assay for cysteine-aspartic acid protease (CASP3) using HepaRG (AID 2283477). In short, it runs like this:
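Transcript-level assay: CASP3 mRNA in human HepaRG after 48 h treatment, eight half-log concentrations from 100 uM in 0.5% DMSO, quantified by qRT-PCR.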

Read-out in test [1]: Cytochrome P450 (CYP1A2), CYP1A2 (gene 1544)
The test is described as follows: LTEA_HepaRG_CYP1A2: Life Technologies and Expression Analysis (LTEA) Assay for Cytochrome P450 (CYP1A2) using HepaRG (AID 2283479). In short, it runs like this:
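In duplicate wells, HepaRG cultures maintained in 0.5% DMSO were treated 48 h across an 8-point, half-log series topping at 100 uM; phenobarbital (1 mM) served as induction control. Expression was read by qRT-PCR.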

Read-out in test [2]: cysteine-aspartic acid protease (CASP8), CASP8 (gene 841)
Kind of test: LTEA_HepaRG_CASP8: Life Technologies and Expression Analysis (LTEA) Assay for cysteine-aspartic acid protease (CASP8) using HepaRG (AID 2283480). The method in brief:
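Differentiated HepaRG cells in serum-free induction medium, 48 h exposure, eight-point half-log series from 100 uM in 0.5% DMSO, duplicates. CASP8 mRNA by qRT-PCR, normalized to ACTB, GAPDH, POLR2A; bidirectional fit versus DMSO.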

Read-out in test [3]: Cytochrome P450 (CYP2B6), CYP2B6 (gene 1555)
The test is described as follows: LTEA_HepaRG_CYP2B6: Life Technologies and Expression Analysis (LTEA) Assay for Cytochrome P450 (CYP2B6) using HepaRG (AID 2283481). In short, it runs like this: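 Human HepaRG, 48 h dosing, 0.5% DMSO vehicle, top dose 100 uM. CYP2B6 transcript by qRT-PCR, housekeeping-normalized, bidirectional curve fit.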

Read-out in test [4]: Cytochrome P450 2C19 (Homo sapiens) (UniProt P33261)
The test is described as follows: LTEA_HepaRG_CYP2C19: Life Technologies and Expression Analysis (LTEA) Assay for CYP2C19 using HepaRG (AID 2283482). The method in brief: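 Endpoint: CYP2C19 mRNA change, bidirectional fit vs 0.5% DMSO. Cells: HepaRG, 48 h exposure, eight-point series topping at 100 uM. Quantitation: qRT-PCR normalized to ACTB, GAPDH, POLR2A.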

Read-out in a further test: CYP2C8 (gene 1558)
Kind of test: LTEA_HepaRG_CYP2C8: Life Technologies and Expression Analysis (LTEA) Assay for CYP2C8 using HepaRG (AID 2283483). The method in brief: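 Differentiated HepaRG cells in serum-free induction medium exposed 48 h in duplicate to 8 half-log concentrations from 100 uM in 0.5% DMSO. CYP2C8 mRNA by qRT-PCR normalized to ACTB, GAPDH, POLR2A; bidirectional fit versus DMSO.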

Read-out in the next test: CYP2C9 (gene 1559)
Kind of test: LTEA_HepaRG_CYP2C9: Life Technologies and Expression Analysis (LTEA) Assay for CYP2C9 using HepaRG (AID 2283484). In short, it runs like this: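 Differentiated human HepaRG cells in serum-free induction medium were exposed 48 h to chemicals in 8-point half-log series from 100 uM (0.5% DMSO), in duplicate. CYP2C9 mRNA was measured by qRT-PCR, normalized to ACTB/GAPDH/POLR2A, with bidirectional fitting versus DMSO.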

Read-out in the next test: CYP2E1 (gene 1571)
Kind of test: LTEA_HepaRG_CYP2E1: Life Technologies and Expression Analysis (LTEA) Assay for CYP2E1 using HepaRG (AID 2283485). The method in brief:
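Differentiated HepaRG cells were treated in duplicate for 48 h with chemicals in 0.5% DMSO, from 100 uM downward in half-log dilutions. RNA was then analysed by qRT-PCR for CYP2E1 induction or loss.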

Read-out in a further test: CYP4A11 (gene 1579)
The test is described as follows: LTEA_HepaRG_CYP4A11: Life Technologies and Expression Analysis (LTEA) Assay for CYP4A11 using HepaRG (AID 2283486). The method in brief: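 Human hepatic HepaRG cultures receive duplicate 48 h exposures across a concentration-response series topping at 100 uM. Expression changes in CYP4A11 are measured by qRT-PCR relative to DMSO controls.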

Read-out in test [5]: Cytochrome P450 3A4 (Homo sapiens) (UniProt P08684)
Kind of test: LTEA_HepaRG_CYP3A4: Life Technologies and Expression Analysis (LTEA) Assay for CYP3A4 using HepaRG (AID 2283487). The method in brief:
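HepaRG, 48 h exposure, 8-pt CRC from 100 uM (half-log), 0.5% DMSO, duplicates; serum-free induction medium. Readout: CYP3A4 mRNA, qRT-PCR, ACTB/GAPDH/POLR2A normalization. Bidirectional fit vs DMSO.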

Read-out in test [6]: DNA damage-inducible transcript 3 (DDIT3), DDIT3 (gene 1649)
Kind of test: LTEA_HepaRG_DDIT3: Life Technologies and Expression Analysis (LTEA) Assay for DNA damage-inducible transcript 3 (DDIT3) using HepaRG (AID 2283488). The method in brief:
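Changes in DDIT3 transcript, in either direction relative to 0.5% DMSO vehicle, were quantified by TaqMan qRT-PCR after 48 h chemical exposure of HepaRG cells at 8 concentrations, maximum 100 uM.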

Read-out in test [7]: Pro-epidermal growth factor (Homo sapiens) (UniProt P01133)
Kind of test: LTEA_HepaRG_EGF: Life Technologies and Expression Analysis (LTEA) Assay for Epidermal growth factor (EGF) using HepaRG (AID 2283489). In short, it runs like this: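 Concentration-response mRNA assay: HepaRG cells dosed 48 h (max 100 uM, 0.5% DMSO), EGF measured by qRT-PCR and normalized to ACTB/GAPDH/POLR2A.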

Read-out in test [8]: Early growth response protein 1 (EGR1) transcription factor, EGR1 (gene 1958)
The test is described as follows: LTEA_HepaRG_EGR1: Life Technologies and Expression Analysis (LTEA) Assay for Early growth response protein 1 (EGR1) transcription factor using HepaRG (AID 2283490). In short, it runs like this: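 Differentiated HepaRG cells in serum-free induction medium exposed 48 hours, duplicate, to 8 half-log concentrations up to 100 uM in 0.5% DMSO. EGR1 mRNA measured by TaqMan qRT-PCR, normalized to ACTB, GAPDH, POLR2A; bidirectional fit versus DMSO.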

Read-out in test [9]: Ezrin (EZR), EZR (gene 7430)
Kind of test: LTEA_HepaRG_EZR: Life Technologies and Expression Analysis (LTEA) Assay for Ezrin (EZR) using HepaRG (AID 2283491). The method in brief:
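Read-out is EZR transcript level by qRT-PCR, normalized to three housekeeping genes and fitted bidirectionally against the DMSO control. Human HepaRG cells received test chemicals for 48 h at eight half-log concentrations up to 100 uM in 0.5% DMSO.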

Read-out in test [10]: Cytochrome P450 3A7 (Homo sapiens) (UniProt P24462)
Kind of test: LTEA_HepaRG_CYP3A7: Life Technologies and Expression Analysis (LTEA) Assay for CYP3A7 using HepaRG (AID 2283492). In short, it runs like this: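 qRT-PCR of CYP3A7 in HepaRG lysates after 48 h treatment; concentration-response (8 points, max 100 uM) analysed bidirectionally relative to 0.5% DMSO controls.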

Read-out in another test: CYP3A5 (gene 1577)
The test is described as follows: LTEA_HepaRG_CYP3A5: Life Technologies and Expression Analysis (LTEA) Assay for CYP3A5 using HepaRG (AID 2283493). In short, it runs like this:
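mRNA induction or loss of CYP3A5 assessed in HepaRG after 48 h dosing, 100 uM top concentration, duplicate wells; TaqMan qRT-PCR with ACTB, GAPDH, POLR2A normalization; 0.5% DMSO as negative control.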

Read-out in test [11]: Fatty Acid-Binding Protein 1 (FABP1), FABP1 (gene 2168)
The test is described as follows: LTEA_HepaRG_FABP1: Life Technologies and Expression Analysis (LTEA) Assay for Fatty Acid-Binding Protein 1 (FABP1) using HepaRG (AID 2283494). In short, it runs like this: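 Differentiated human HepaRG cells exposed 48 h in serum-free induction medium to eight half-log concentrations up to 100 uM (0.5% DMSO), duplicate. FABP1 mRNA by qRT-PCR, normalised to ACTB, GAPDH, POLR2A; bidirectional fitting against DMSO.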

Read-out in test [12]: Cytochrome P450 4A22 (Homo sapiens) (UniProt Q5TCH4)
Kind of test: LTEA_HepaRG_CYP4A22: Life Technologies and Expression Analysis (LTEA) Assay for Cytochrome P450 4A22 (CYP4A22) using HepaRG (AID 2283495). In short, it runs like this:
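Concentration-response (8 points, max 100 uM, 0.5% DMSO) in human HepaRG liver cells after 48 h exposure. CYP4A22 mRNA by TaqMan qRT-PCR with housekeeping-gene normalization.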

Read-out in test [13]: Cytochrome P450 7A1 (Homo sapiens) (UniProt P22680)
The test is described as follows: LTEA_HepaRG_CYP7A1: Life Technologies and Expression Analysis (LTEA) Assay for Cytochrome P450 7A1 (CYP7A1) using HepaRG (AID 2283496). The method in brief: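 Gene expression endpoint in human HepaRG liver cells treated for 48 h with test chemicals (up to 100 uM, 0.5% DMSO). Values come from bidirectional concentration-response fitting versus DMSO.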

Read-out in test [14]: Cytochrome P450 (CYP24A1), CYP24A1 (gene 1591)
The test is described as follows: LTEA_HepaRG_CYP24A1: Life Technologies and Expression Analysis (LTEA) Assay for Cytochrome P450 (CYP24A1) using HepaRG (AID 2283478). In short, it runs like this: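 Gene expression of CYP24A1 by TaqMan qRT-PCR in HepaRG after 48 h treatment, highest concentration 100 uM; activity fitted in both directions relative to DMSO vehicle.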

Activity calls are given as the source filed them. Rule for the calls: active = hit-call score of the fitted dose curve at least 0.9, where 1 is the maximum; inactive = score below 0.9.

Cytochrome P450 3A7 (Homo sapiens), sequence (P24462 whole entry, looked up): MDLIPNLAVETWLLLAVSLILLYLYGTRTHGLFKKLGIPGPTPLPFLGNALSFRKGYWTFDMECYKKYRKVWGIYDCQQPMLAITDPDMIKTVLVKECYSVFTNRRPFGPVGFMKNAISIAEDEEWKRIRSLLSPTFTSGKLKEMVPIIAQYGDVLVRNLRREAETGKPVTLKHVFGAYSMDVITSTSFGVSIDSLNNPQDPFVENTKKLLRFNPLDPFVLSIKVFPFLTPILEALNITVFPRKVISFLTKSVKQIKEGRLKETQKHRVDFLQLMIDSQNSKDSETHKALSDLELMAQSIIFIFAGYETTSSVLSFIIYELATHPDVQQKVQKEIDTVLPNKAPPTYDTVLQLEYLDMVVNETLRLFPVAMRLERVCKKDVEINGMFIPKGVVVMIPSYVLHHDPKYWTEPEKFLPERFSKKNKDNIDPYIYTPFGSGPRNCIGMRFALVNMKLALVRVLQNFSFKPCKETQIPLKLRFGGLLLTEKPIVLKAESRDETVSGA
Cytochrome P450 2C19 (Homo sapiens), sequence (P33261 whole entry, looked up): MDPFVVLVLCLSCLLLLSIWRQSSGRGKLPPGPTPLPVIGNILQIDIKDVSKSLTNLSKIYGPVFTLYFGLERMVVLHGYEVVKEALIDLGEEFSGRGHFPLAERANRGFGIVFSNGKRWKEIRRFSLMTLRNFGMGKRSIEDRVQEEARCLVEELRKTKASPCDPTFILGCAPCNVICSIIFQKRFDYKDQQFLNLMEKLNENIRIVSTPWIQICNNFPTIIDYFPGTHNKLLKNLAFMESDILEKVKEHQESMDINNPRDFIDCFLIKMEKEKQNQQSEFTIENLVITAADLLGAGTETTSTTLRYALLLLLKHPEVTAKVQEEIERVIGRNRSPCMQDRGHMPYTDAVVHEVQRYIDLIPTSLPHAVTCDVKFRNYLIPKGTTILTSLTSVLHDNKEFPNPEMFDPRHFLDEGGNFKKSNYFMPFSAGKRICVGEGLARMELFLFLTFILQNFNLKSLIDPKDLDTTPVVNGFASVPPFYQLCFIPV
Caspase-3 (Homo sapiens), sequence (P42574 whole entry, looked up): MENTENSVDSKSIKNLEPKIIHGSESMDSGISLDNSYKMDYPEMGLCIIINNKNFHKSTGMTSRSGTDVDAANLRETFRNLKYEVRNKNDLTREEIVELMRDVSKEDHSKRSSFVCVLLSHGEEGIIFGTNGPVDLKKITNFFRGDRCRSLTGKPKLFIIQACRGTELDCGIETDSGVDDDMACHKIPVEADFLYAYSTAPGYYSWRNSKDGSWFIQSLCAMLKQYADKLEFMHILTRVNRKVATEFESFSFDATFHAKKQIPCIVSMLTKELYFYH
Cytochrome P450 3A4 (Homo sapiens), sequence (P08684 whole entry, looked up): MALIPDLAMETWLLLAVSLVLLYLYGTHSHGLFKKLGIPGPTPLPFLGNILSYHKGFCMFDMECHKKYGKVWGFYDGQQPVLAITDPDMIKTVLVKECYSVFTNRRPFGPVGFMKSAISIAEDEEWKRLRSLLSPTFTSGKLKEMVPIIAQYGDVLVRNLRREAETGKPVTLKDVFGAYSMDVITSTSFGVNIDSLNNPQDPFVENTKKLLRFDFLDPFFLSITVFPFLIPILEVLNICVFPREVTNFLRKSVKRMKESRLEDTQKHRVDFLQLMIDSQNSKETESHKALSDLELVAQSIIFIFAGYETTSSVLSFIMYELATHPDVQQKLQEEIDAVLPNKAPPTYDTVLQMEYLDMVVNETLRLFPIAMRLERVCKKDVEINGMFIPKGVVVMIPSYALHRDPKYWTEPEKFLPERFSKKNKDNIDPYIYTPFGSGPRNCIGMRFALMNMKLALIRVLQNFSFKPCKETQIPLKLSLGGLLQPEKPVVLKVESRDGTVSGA

For the compound `CNC(=O)[C@H]1O[C@@H](n2cnc3c(NCc4cc(Cl)ccc4OCc4cc(C)no4)ncnc32)[C@H](O)[C@@H]1N`, the call (with Caspase-3 (Homo sapiens); in [1]; in test [2]; in [3]; in test [4]; with CYP2C8 (gene 1558)) was inactive. Moreover, the outcome (in the test with CYP2C9 (gene 1559); in the test with CYP2E1 (gene 1571); in the test with CYP4A11 (gene 1579); in [5]; in [6]; in test [7]) was inactive. The result (in test [8]; in test [9]; in test [10]; with CYP3A5 (gene 1577); in [11]; in test [12]) was inactive. In addition, the call in test [13] was inactive.
`COCCOCCOC`: the AC50 in the test with Caspase-3 (Homo sapiens) was 423 nM (active); in test [1] it was 950 nM (active); in [2] it was 1570 nM (active); in test [3], 993 nM (active); with CYP2C8 (gene 1558), 712 nM (active); in test [6], 1380 nM (active). The AC50 in [7] was 1090 nM (active). For the same compound, the outcome (in test [4]; in the test with CYP2C9 (gene 1559); with CYP2E1 (gene 1571); with CYP4A11 (gene 1579); in [5]; in [8]) was inactive. Moreover, the outcome (in [9]; in test [10]; in the test with CYP3A5 (gene 1577); in [11]; in test [12]; in test [13]) was inactive.
In the case of `COc1cc(C=O)ccc1O`, the compound was classed as inactive (in the test with Caspase-3 (Homo sapiens); in test [14]; in test [1]; in [2]; in test [3]; in [4]). The result (with CYP2C8 (gene 1558); with CYP2C9 (gene 1559); with CYP2E1 (gene 1571); with CYP4A11 (gene 1579); in test [5]; in test [6]) was inactive. In addition, the compound was called inactive (in test [7]; in test [8]; in test [10]; in the test with CYP3A5 (gene 1577); in [11]; in [12]). In addition, the call in test [13] was inactive.
